The list is not random: actives were taken first. Their share in the collection is about 18%.
TDP1 cell noCPT – qHTS for Inhibitors of human tyrosyl-DNA phosphodiesterase 1 (TDP1): qHTS in cells in absence of CPT. 420,000 compounds, 15% hits. AID 686978, 2013. DT40 Tdp1-/- hTDP1 cells, no CPT, ATP luminescence, 48 h. Potency, µM (titrated, usually from 46.2 µM), for the others: top-dose activity change, negative = growth inhibition, usual class: inhibitors; also: potency is read from the fitted curve at half-maximal effect; nearly all actives have a fitted effect of over 55% in size
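Compound effects on proliferation are scored in DT40 Tdp1-/-;hTDP1 cells in the absence of CPT. ATP levels (CellTiter-Glo luminescence) are recorded after a ≥48 hr, 37 °C incubation.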
RORg inh – inhibitors of mouse ROR gamma transcriptional activity; P51450; Drosophila S2 Gal4-RORgamma UAS-luciferase reporter, 20 h; Potency, µM (doses to about 53.6 µM), for inactives: top-dose activity change, negative = inhibition, most hits filed as inhibitors; 310,000 compounds, 5.4% hits; AID 2551; also: potency is read from the fitted curve at half-maximal effect; nearly all actives have a fitted effect of over 60% in size
Target sequence (P51450 whole entry, looked up, the tested form may be a part): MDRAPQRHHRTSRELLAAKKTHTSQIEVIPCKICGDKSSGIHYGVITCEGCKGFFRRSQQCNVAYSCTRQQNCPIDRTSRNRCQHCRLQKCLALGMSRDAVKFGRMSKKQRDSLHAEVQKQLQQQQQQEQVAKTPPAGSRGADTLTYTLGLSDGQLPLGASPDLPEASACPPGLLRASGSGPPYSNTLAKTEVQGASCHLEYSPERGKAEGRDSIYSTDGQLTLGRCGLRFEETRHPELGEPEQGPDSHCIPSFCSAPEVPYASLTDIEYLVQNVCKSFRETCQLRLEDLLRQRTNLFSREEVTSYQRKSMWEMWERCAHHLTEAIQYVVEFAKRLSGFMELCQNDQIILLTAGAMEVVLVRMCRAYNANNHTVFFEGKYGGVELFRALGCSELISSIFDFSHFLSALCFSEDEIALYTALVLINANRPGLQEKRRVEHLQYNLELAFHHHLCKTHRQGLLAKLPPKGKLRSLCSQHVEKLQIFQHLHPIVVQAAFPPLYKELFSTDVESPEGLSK
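Luciferase reporter read in Schneider cells carrying Gal4-RORγ (mouse) and UAS-Photinus luciferase; cells given compound 1 h before 700 uM copper sulfate induction, then incubated 20 h at ambient temperature.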
IL-1B inflam inh – blocks inflammasome-driven IL-1 beta release. THP-1 LPS/ATP IL-1B secretion, AlphaLISA, 16 h; active compounds read low. activity change, % at 57.5 µM. 360,000 compounds, 4.7% hits. AID 743279; in the data active = activity change below about -50%; inconclusive = mostly about -30% to -49%
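THP-1 cells pretreated 1 hr with compounds (up to 57.5 uM final), then stimulated with LPS (250 ng/mL final) plus ATP (1.25 mM final); secreted IL-1B measured by AlphaLISA after 16 hr, decreased signal indicating inhibition.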
LDHA block – LDHA (human) enzyme inhibition; activity change, % (values are at about 110 or 230 µM); P00338; AID 1347041; purified LDHA, NADH/diaphorase-resazurin fluorescence; active compounds read low; 480,000 compounds, 0.15% hits; in the data active = activity change below about -30%; inconclusive = mostly about -25% to -30%;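 also: plate controls were DMSO wells for no effect and wells without enzyme for full effect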
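Human LDH5 (2 nM) was incubated with 0.06 mM NADH and 0.2 mM pyruvate for 5 min at room temperature in Tris pH 7.4. Remaining NADH was coupled through diaphorase/resazurin, and resorufin fluorescence was read at 0 and 20 min.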
TDP1 cell CPT – growth inhibition of DT40 Tdp1-/-;hTDP1 cells with camptothecin (screen for TDP1 inhibitors). chicken DT40 Tdp1-/-;hTDP1 cells + 20 nM CPT, ATP luminescence, 48 h. Potency, µM (series often up to 46.2 µM), for the others: top-dose activity change, negative = growth inhibition, usual class: inhibitors. 420,000 compounds, 12% hits. AID 686979; also: potency is read from the fitted curve at half-maximal effect; nearly all actives have a fitted effect of over 55% in size
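Chicken DT40 Tdp1-/- cells complemented with human TDP1, 400 cells/well, exposed to compounds plus 20 nM camptothecin for at least 48 h at 37 C; viability read as ATP content by CellTiter-Glo luminescence.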
VP16 counter – counter-screen for ROR gamma inhibitors: Gal4-VP16 reporter | Drosophila S2 Gal4-VP16 UAS-luciferase, luminescence, 20 h | Potency, µM (series often up to 53.6 µM), for inactives: at the highest dose activity, negative = inhibition, usual class: inhibitors | 310,000 compounds, 3.5% hits;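 also: Gal4-VP16 expression switched on by copper sulfate through the metallothionein promoter; potency is read from the fitted curve at half-maximal effect; nearly all actives have a fitted effect of over 50% in size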
* hit, by the source's call; ? = inconclusive; . = no result given; ! = not active in a repeat; [ ] = another dose, or the depositor's remark. Unless noted, calls follow the shape of the dose curve; as a rule, active = well fitted curve in the direction sought with a large enough effect; inconclusive = small, poorly fitted or top-dose-only effect, or another doubt; inactive = no such curve, though single readings can be large; an effect the other way counts as inactive or inconclusive. Unless noted, % is scaled to controls: 0 for no effect and ±100 for the full control effect.

SMILES	TDP1 cell noCPT	RORg inh	IL-1B inflam inh	LDHA block	TDP1 cell CPT	VP16 counter
COc1cccc(NC(=O)CSc2nc3ccccc3nc2N2CCCC2)c1	?	-21%	-15	-5	?	5%
C[C@H](c1ccccc1)N1C[C@@H](COCc2ccccc2)Oc2cc(N3CC[C@@H](O)C3)ccc2S1(=O)=O	23µM*	.	12	-1	21µM*	.
CC(Oc1ccc2ccc(=O)oc2c1)C(=O)N(C(C)C)C(C)C (stereo unspecified)	.	.	.	0	.	.
CCOC(=O)CNC(=O)c1ccc2[nH]c3ccccc3c2c1	?	?	-63*	-7	?	16%
CCN(CC)C(=O)CSc1nc2ccc(NC(=O)CSc3nnc(COc4ccccc4C)n3C)cc2s1	?	-14%	-13	1	?	4%
CN(CC(=O)Nc1ccc(N2CCOCC2)cc1)Cc1c(O)ccc2ccccc12	-21%	1.8µM*	-2	14	7%	18%
Cc1cc(C)nc(N/N=C/c2ccc3c(c2)OCCO3)n1	?	?	-13	-3	3%	-18%
CCCN1CCC(=O)N([C@H](CSc2ccc(OC)cc2)c2ccccc2)CC1	16µM*	9%	12	3	?	6%
Cc1c(C(=O)NCCCN2CCOCC2)sc2ncnc(N3CCN(c4ccccc4)CC3)c12	21µM*	-4%	?	-9	16µM*	-2%
Cc1cccc(NC(=O)c2ncoc2-c2cccc(Cl)c2)c1C	.	.	.	3	.	.
CC(=O)Nc1ccc(C=NNc2ccc([N+](=O)[O-])cn2)cc1	-25%	.	9	-6	23µM*	.
Cc1ccc(-c2nnc(N3CCOCC3)c3ccccc23)cc1S(=O)(=O)N(C)C	-13%	?	-6	-1	-24%	-22%
O=C(Nc1oc2ccccc2c(=O)c1-c1ccc(Cl)cc1)c1ccccc1	.	.	.	-1	.	.
CCOC(=O)Cc1nc2ccccc2[nH]1	-24%	-10%	41	-1	-16%	4%
COc1ccc(NC(=O)C2CCN(c3nc(C)nc4c3CCC4)CC2)cc1	16µM*	?	?	-3	12µM*	?
CC1Cc2cc(S(=O)(=O)NCc3ccc(F)cc3)ccc2N1C(=O)C1CCC1 (stereo unspecified)	2.9µM*	.	.	-2	?	.
CC(C)(C)CC(=O)NCCc1ccsc1	.	.	.	4	.	.
COc1ccc(C2=NOC(Cn3c(=O)c4c(ncn4C)n(C)c3=O)C2)c(OC)c1 (stereo unspecified)	.	.	.	11	.	.
CCCn1c(SCC(=O)Nc2ccc(NC(=O)CC)cc2)nc2c1c(=O)n(C)c(=O)n2C	21µM*	14%	-7	-7	0%	?
CCOc1ccccc1CNC(=O)c1cccc(NC(=O)c2nsc3ccccc23)c1	5.2µM*	.	.	-5	5.8µM*	.
Cc1ccc(C)n1/N=C1/NC(=O)CS1	-5%	-41%	19	-1	-22%	4%
O=C(NC1CC2CCC1C2)C1(c2ccccc2)CCC1 (stereo unspecified)	.	.	.	-6	.	.
O=C(Cn1c(=O)c(S(=O)(=O)c2ccccc2)cc2ccccc21)N1CCCC1	.	.	.	9	.	.
CCOC(=O)Cc1nnc2c(Nc3ccccc3F)nc3nonc3n12	23µM*	26%	8	-3	23µM*	-17%
O=C(NCc1ccco1)c1ccc2nc3sc4c(c3c(=O)n2c1)CCCC4	.	4.5µM*	.	.	.	?
SMILES	TDP1 cell noCPT	RORg inh	IL-1B inflam inh	LDHA block	TDP1 cell CPT	VP16 counter
CSc1nc2sc3c(c2c(=O)n1-c1ccccc1)CC(C(C)C)OC3 (stereo unspecified)	.	.	.	1	.	.
COCCOC(=O)C1=C(C)N=C2SCCC(=O)N2C1/C=C/c1ccccc1 (stereo unspecified)	18µM*	-42%	-23	-4	18µM*	3%
Cc1ccc(-c2cc(C(=O)N3CCN(C(=O)c4ccco4)CC3)no2)cc1	-13%	2%[0.365 µM]	-14	-4	?	.
Cc1ccc(NCc2cccn2-c2nnc(N3CCC(C(=O)NCc4ccccc4C)CC3)s2)cc1	16µM*	.	.	7	?	.
S=c1nc(C2CCCCC2)n(-c2ccccc2)[nH]1	23µM*	2.8µM*	19	-4	?	-4%
Cc1nn(-c2ccccc2)c(C)c1-c1cc(C(=O)N/N=C/c2ccc(O)cc2)[nH]n1	?	?	-22	0	26µM*	17%
FC(F)(F)c1nnc(-c2ccccc2)nc1N1CCCC1	1%	-2%	-8	2	-3%	6%
CC1CCC(Nc2ncnc3onc(-c4ccc(Cl)cc4)c23)CC1 (stereo unspecified)	?	.	.	0	?	.
O=C(O)CSc1cc(NS(=O)(=O)c2ccc(Cl)cc2)c2ccccc2c1O	2.3µM*	-24%	-84*	48	4.6µM*	?
Cc1cccc(-n2nnnc2SCC(=O)NCC2(N3CCOCC3)CCCCC2)c1C	21µM*	.	-14	-1	18µM*	.
CCN(CC)CCNC(=O)c1ccc2c(c1NCCO)C(=O)c1ccccc1C2=O	15µM*	?	-53*	9	16µM*	-25%
c1ccc(-c2cccc(N3CC4(CCNCC4)C3)c2)cc1	9.2µM*	-9%	.	.	9.2µM*	8%
Cc1onc(-c2ccccc2Cl)c1C(=O)NCc1nc(-c2ccc(C(F)(F)F)cc2)no1	15µM*	11%	-76*	2	?	?
Cc1ccc(C(=O)COC(=O)CCCC(=O)Nc2cc(C(F)(F)F)ccc2Cl)cc1[N+](=O)[O-]	.	.	.	6	.	.
Cc1cc(NCc2cccnc2)n2ncc(-c3ccccc3)c2n1	.	.	.	6	.	.
Cc1ccccc1NC(=O)c1ccc(-c2ccc(Cl)cc2Cl)o1	13µM*	3%	-11	3	?	2%
O=C(Nc1ccc(Cl)cc1Cl)c1ccc2c(=O)n3c(nc2c1)CCC3	16µM*	.	-7	-7	?	.
O=C(Nc1nnc(-c2ccc(F)cc2)o1)c1ccco1	?	?	23	0	?	5µM*
O=C1CSc2ccc(C(=O)OCCOc3ccccc3)cc2N1	.	.	.	-5	.	.
CCOC(=O)Cc1csc(NC(=O)CSc2nnc(-c3ccc(NS(=O)(=O)CC)cc3)o2)n1	-6%	.	6	-4	-28%	.
COc1cccc(OC)c1NC(=O)c1ccc(-c2cc(Cl)ccc2Cl)o1	?	.	-58*	.	?	.
CC(C)c1ccccc1NC(=O)CCn1cnc2c1c(=O)n(C)c(=O)n2C	.	.	.	-13	.	.
CNc1c(N)n(Cc2ccccc2)c(=O)[nH]c1=O	-3%	9%	-3	-6	4%	13%
O=C1C2CC=CCC2C(=O)N1c1nc2n(n1)C(c1ccccc1)CC(c1ccccc1)N2 (stereo unspecified)	-3%	-2%	15	-1	-6%	-6%
CN(C)C(=O)c1ccc(NCC(=O)N2N=C(c3ccc(Cl)cc3)CC2c2ccco2)cc1 (stereo unspecified)	.	.	.	7	.	.

High-throughput results from PubChem.
